Measurements taken from PubChem BioAssay (NCATS).
Where “and” joins values, the source holds several entries; their conditions need not be identical. Identical values can stand only once. Results filed as inconclusive are left out. A call without a number means that no potency is given here. Unmarked numbers belong to inactive results. Calls of active or inactive are those of the source. Unless noted, calls come from the whole dose curve; as a rule, active = well fitted curve in the direction sought with a large enough effect; inconclusive = small, poorly fitted or top-dose-only effect, or another doubt; inactive = no such curve, though single readings can be large; an effect the other way counts as inactive or inconclusive.

How the values were obtained:
[1] = biological target: Calcium and integrin-binding protein 1 (Homo sapiens) (UniProt Q99828); experiment: Primary qHTS for Identification of Calcium Integrin Binding Protein 1 (CIB1) Competitor (AID 1508620);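 note: GST tagged CIB1 binding a fluorescein labelled alphaIIb integrin peptide tracer; top concentration of the series differs between compounds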
How it was run: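 Fluorescence polarization competition: GST-tagged CIB1 (1 uM final) preincubated with compound 15 min at room temperature, then FITC-labelled alphaIIb peptide (100 nM final) added. After 15 min at room temperature, polarization read at Ex 480/Em 540.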

[2] = Primary qHTS for small molecule stabilizers of the endoplasmic reticulum resident proteome: Secreted ER Calcium Modulated Protein (SERCaMP) assay (AID 1508630); note: potency is the fitted concentration of half-maximal effect
How it was run: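 The SH-SY5Y reporter protocol was run at 3 concentrations up to 38.3 uM (primary) or 11 concentrations (follow-up): 16 h compound, 100 nM thapsigargin for 4 h, then extracellular luciferase luminescence.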

[3] = biological target: Cytochrome P450 2D6 (Homo sapiens) (UniProt P10635); experiment: Cytochrome P450 family 2 subfamily D member 6 (CYP2D6) small molecule antagonists: luciferase biochemical (cell-free) qHTS assay (AID 1645840; active = well fitted curve in the direction sought with a large enough effect in the repeat runs; an effect the other way counts as inactive or inconclusive; note: nearly all actives have a fitted effect of over 55% in size; note: potency is the fitted concentration of half-maximal effect)
How it was run: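 P450-Glo CYP2D6 system: proluciferin substrate converted by enzyme to luciferin, read by luminescence proportional to activity. Enzyme-substrate mix with compound 10 min at room temperature, then NADPH regeneration 1 h before detection reagent.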

[4] = biological target: Cytochrome P450 2C9 (Homo sapiens) (UniProt P11712); experiment: Cytochrome P450 family 2 subfamily C member 9 (CYP2C9) small molecule antagonists: luciferase biochemical (cell-free) qHTS assay (AID 1645842; active = well fitted curve in the direction sought with a large enough effect in the repeat runs; an effect the other way counts as inactive or inconclusive; note: nearly all actives have a fitted effect of over 55% in size; note: potency is the fitted concentration of half-maximal effect)
How it was run: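 P450-Glo CYP2C9 system: proluciferin substrate with enzyme in mix containing 0.4% BSA, 10 min at room temperature, then NADPH regeneration solution added and incubated 1 h at 37C. Detection reagent stopped reaction; luminescence read after 20 min as RLU.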

[5] = Primary qHTS for inhibitors of nuclear receptor binding SET domain protein 2 (NSD2) in an isogenic RCH-ACV NSD2 p.E1099K mutant (9B) (AID 1645876); note: nearly all actives have a fitted effect of over 70% in size; note: potency is the fitted concentration of half-maximal effect
[6] = Primary qHTS for inhibitors of nuclear receptor binding SET domain protein 2 (NSD2) in an RCH-ACV wild type WT cells (2C) (AID 1645877); note: nearly all actives have a fitted effect of over 70% in size; note: potency is the fitted concentration of half-maximal effect
[7] = Primary qHTS for inhibitors of La Crosse Virus (LACV) - induced cell death in SH-SY5Y cells (AID 1508616);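 note: top concentration of the series differs between compounds; higher means more rescue of cells from virus-induced death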
How it was run: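 Cytopathicity rescue screen: compounds pinned onto SH-SY5Y cells, which are then infected with LACV (MOI 0.01) and held 6 days at 37C. Percent activity is scaled between infected DMSO control and uninfected DMSO control.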

[8] = A High-Content qHTS Against Drug Library for the Identification of Small Molecules that Inhibit DYT1 Early Onset Primary Dystonia-Associated Cell Pathology (AID 1645839; calls by dose curve; note: series mostly up to about 46 µM)
How it was run: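 Cells were seeded and left for 24 h, then dosed with compound alongside tetracycline induction of mutant EGFP-TorsinA. They were incubated for 48 h, fixed in 4% paraformaldehyde, permeabilized and imaged for mislocalization (%pathology) and cell count.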

[9] = biological target: Cytochrome P450 3A4 (Homo sapiens) (UniProt P08684); experiment: Cytochrome P450 family 3 subfamily A member 4 (CYP3A4) small molecule antagonists: luciferase qHTS assay (AID 1645841; active = well fitted curve in the direction sought with a large enough effect in the repeat runs; an effect the other way counts as inactive or inconclusive; note: nearly all actives have a fitted effect of over 45% in size)
How it was run: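 P450-Glo CYP3A4 enzyme with proluciferin substrate preincubated 10 min with compound at room temperature, then NADPH regeneration 1 h. Luciferin detection reagent added for 20 min; luminescence recorded. Ketoconazole positive control.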

[10] = biological target: Calcium and integrin-binding protein 1 (Homo sapiens) (UniProt Q99828); experiment: Confirmatory qHTS for Identification of Calcium Integrin Binding Protein 1 (CIB1) Competitor (AID 1508617); note: nearly all actives have a fitted effect of over 65% in size
How it was run: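 FP competition: CIB1-GST (1 uM final) in 5 mM HEPES pH 7.4, 125 mM NaCl, 5 mM CaCl2, 0.01% Tween20 preincubated 15 min RT with compounds (up to 114 uM), then FITC-alphaIIb peptide (100 nM), 15 min RT; Ex 480/Em 540.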

[11] = Cell Viability qHTS for small molecule stabilizers of the endoplasmic reticulum resident proteome (AID 1508629); details: cell viability counter-screen, 100 nM thapsigargin for final 4 h;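 note: potency is the fitted concentration of half-maximal effect; compound exposure about 46 h in total before the viability read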
[12] = Counterscreen qHTS for small molecule stabilizers of the endoplasmic reticulum resident proteome: GLuc-NoTag assay (AID 1508627);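 note: SH-SY5Y cells given compound then 100 nM thapsigargin to empty ER calcium; series mostly up to about 76 µM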
How it was run: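 Counterscreen line: SH-SY5Y-GLuc-NoTag. Seed, 5 h; compound, 19 h; thapsigargin 100 nM, 4 h; 37C/5% CO2. Readout: secreted GLuc luminescence, coelenterazine 0.07x final, no lysis.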

[13] = Confirmatory qHTS for small molecule stabilizers of the endoplasmic reticulum resident proteome: Secreted ER Calcium Modulated Protein (SERCaMP) assay (AID 1508628); note: potency is the fitted concentration of half-maximal effect; nearly all actives have a fitted effect of over 40% in size
How it was run: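 GLuc-SERCaMP-expressing SH-SY5Y cells, pretreated 16 h with compound, are challenged with thapsigargin to empty ER calcium stores; after 4 h, coelenterazine is added directly to the medium and luminescence is imaged.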

Sequence of Cytochrome P450 2C9 (Homo sapiens) (P11712 whole entry, looked up): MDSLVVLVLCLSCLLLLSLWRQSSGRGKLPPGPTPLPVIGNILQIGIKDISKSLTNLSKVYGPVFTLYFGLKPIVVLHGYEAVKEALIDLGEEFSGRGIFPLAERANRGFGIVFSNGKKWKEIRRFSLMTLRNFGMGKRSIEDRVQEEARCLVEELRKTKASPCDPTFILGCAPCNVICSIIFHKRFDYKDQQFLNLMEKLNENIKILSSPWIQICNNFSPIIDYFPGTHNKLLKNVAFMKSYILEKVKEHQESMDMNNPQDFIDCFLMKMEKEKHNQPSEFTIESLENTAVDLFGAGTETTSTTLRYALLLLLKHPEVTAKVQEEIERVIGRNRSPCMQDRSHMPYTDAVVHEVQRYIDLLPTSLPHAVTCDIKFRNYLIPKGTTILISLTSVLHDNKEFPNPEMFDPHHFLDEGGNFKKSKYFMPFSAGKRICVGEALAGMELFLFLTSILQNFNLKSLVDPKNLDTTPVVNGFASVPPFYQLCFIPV
Sequence of Cytochrome P450 2D6 (Homo sapiens) (P10635 whole entry, looked up): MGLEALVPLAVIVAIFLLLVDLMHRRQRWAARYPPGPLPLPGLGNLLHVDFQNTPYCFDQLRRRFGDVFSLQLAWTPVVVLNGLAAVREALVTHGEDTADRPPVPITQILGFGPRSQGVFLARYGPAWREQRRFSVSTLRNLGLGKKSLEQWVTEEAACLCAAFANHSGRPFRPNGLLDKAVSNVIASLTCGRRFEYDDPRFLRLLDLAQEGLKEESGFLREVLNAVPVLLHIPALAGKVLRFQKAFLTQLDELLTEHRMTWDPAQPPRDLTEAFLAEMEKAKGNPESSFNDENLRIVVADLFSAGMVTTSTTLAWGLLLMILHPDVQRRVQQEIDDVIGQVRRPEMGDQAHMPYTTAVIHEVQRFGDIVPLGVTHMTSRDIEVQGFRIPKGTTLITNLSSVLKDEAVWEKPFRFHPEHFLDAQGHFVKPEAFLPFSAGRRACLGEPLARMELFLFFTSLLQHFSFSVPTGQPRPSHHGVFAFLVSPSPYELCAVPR
Sequence of Calcium and integrin-binding protein 1 (Homo sapiens) (Q99828 whole entry, looked up): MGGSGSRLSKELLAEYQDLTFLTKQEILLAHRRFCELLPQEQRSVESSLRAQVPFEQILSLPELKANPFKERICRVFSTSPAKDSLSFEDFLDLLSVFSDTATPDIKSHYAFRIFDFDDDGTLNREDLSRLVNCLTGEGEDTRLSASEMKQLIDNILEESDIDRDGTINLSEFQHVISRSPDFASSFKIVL
Sequence of Cytochrome P450 3A4 (Homo sapiens) (P08684 whole entry, looked up): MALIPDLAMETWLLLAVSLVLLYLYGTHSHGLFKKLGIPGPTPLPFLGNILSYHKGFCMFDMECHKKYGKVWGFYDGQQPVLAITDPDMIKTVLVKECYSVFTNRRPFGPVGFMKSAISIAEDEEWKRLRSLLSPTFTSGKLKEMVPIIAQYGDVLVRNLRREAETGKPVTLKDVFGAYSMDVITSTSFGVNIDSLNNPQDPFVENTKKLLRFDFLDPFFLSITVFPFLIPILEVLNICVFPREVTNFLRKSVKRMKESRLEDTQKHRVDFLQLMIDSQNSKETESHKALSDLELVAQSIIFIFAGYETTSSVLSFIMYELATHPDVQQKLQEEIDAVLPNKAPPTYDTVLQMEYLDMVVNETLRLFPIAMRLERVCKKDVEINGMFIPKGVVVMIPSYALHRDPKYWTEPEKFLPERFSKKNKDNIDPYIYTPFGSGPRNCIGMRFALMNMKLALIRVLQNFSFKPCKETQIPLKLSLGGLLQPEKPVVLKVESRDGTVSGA

Which Potency [1] does the source give for `Cc1cc(O)c2c(O)c3c(O)cccc3cc2c1` here?
Its Potency is “inactive”.

And the Potency [2]?
The Potency was “inactive”.

And the Potency [3]?
Its Potency is “inactive”.

And the Potency [4]?
The Potency was 3.09 µM (active).

What about the Potency [5] of the same molecule?
Its Potency is “inactive”.

And the Potency [6]?
The Potency was “inactive”.

For `CC(C)(C)C(O)/C=C/c1ccc2c(c1)OCO2` (stereo unspecified), which outcome [7] is on record?
The outcome was “inactive”.

What about the Potency [8] of the same molecule?
Its Potency is “inactive”.

And the Potency [3]?
The Potency was 11 µM (active).

What about the Potency [4] of the same molecule?
The Potency was 3.09 µM (active).

What about the Potency [5] of the same molecule?
Its Potency is “inactive”.

What about the Potency [6] of the same molecule?
Its Potency is “inactive”.

With `O=C(NN1CCCC1)NS(=O)(=O)c1ccc(Cl)cc1` as the molecule, how does the Potency [1] read?
Its Potency is “inactive”.

And the Potency [2]?
The Potency was “inactive”.

What about the Potency [8] of the same molecule?
The Potency was “inactive”.

And the Potency [3]?
Its Potency is “inactive”.

And the Potency [9]?
Its Potency is “inactive”.

What about the Potency [4] of the same molecule?
The Potency was “inactive”.

What about the Potency [5] of the same molecule?
Its Potency is “inactive”.

What about the Potency [6] of the same molecule?
Its Potency is “inactive”.

For `CN(C)CCN(Cc1ccsc1)c1ccccn1`, which Potency [1] is on record?
The Potency was “inactive”.

And the Potency [2]?
Its Potency is “inactive”.

And the Potency [8]?
Its Potency is “inactive”.

What about the Potency [3] of the same molecule?
Its Potency is 6.92 µM (active).

What about the Potency [5] of the same molecule?
Its Potency is “inactive”.

And the Potency [6]?
Its Potency is “inactive”.

Which Potency [10] does the source give for `O=[N+]([O-])c1ccc(O)c2ncccc12` here?
The Potency was “inactive”.

And the Potency [11]?
Its Potency is 7.94 µM (active).

What about the Potency [2] of the same molecule?
The Potency was 1 µM (active).

What about the Potency [3] of the same molecule?
Its Potency is “inactive”.

And the Potency [5]?
Its Potency is 1.88 µM (active) and 6.61 µM (active).

And the Potency [6]?
Its Potency is 841 nM (active) and 6.61 µM (active).

What does the source list for `CC(C)C(C)(C)C(C)(C)C(C)(C)S`?
outcome [7]: inactive; Potency [3]: inactive; Potency [5]: inactive; Potency [6]: inactive

Which Potency [1] does the source give for `Cc1cc(CCCOc2c(C)cc(-c3noc(C(F)(F)F)n3)cc2C)on1` here?
The Potency was “inactive”.

What about the Potency [2] of the same molecule?
The Potency was “inactive”.

And the Potency [8]?
The Potency was “inactive”.

What about the Potency [4] of the same molecule?
The Potency was 19.5 µM (active).

For `CN1CCC(N(Cc2cccs2)c2ccccc2)CC1`, which Potency [10] is on record?
Its Potency is “inactive”.

And the Potency [12]?
The Potency was “inactive”.

What about the Potency [13] of the same molecule?
The Potency was 31.6 µM (active).

And the Potency [3]?
The Potency was 0.49 µM (active).

And the Potency [4]?
Its Potency is “inactive”.

What does the source list for `C[C@H]1NCc2cc(-c3ccc4c(=O)c(C(=O)O)cn(C5CC5)c4c3OC(F)F)ccc21`?
Potency [1]: inactive; Potency [2]: inactive; Potency [8]: inactive; Potency [3]: inactive; Potency [4]: inactive; Potency [5]: inactive; Potency [6]: inactive

Which Potency [1] does the source give for `Cc1cccc(N(C)C(=S)Oc2ccc3c(c2)CCC3)c1` here?
The Potency was “inactive”.

And the Potency [2]?
The Potency was “inactive”.

And the Potency [8]?
Its Potency is “inactive”.

What about the Potency [5] of the same molecule?
Its Potency is “inactive”.

What about the Potency [6] of the same molecule?
Its Potency is “inactive”.

Which Potency [1] does the source give for `O=C(CCOCCOCCOCCOCCC(=O)Nc1c(I)cc(I)c(C(=O)O)c1I)Nc1c(I)cc(I)c(C(=O)O)c1I` here?
The Potency was “inactive”.

And the Potency [2]?
The Potency was “inactive”.

What about the Potency [8] of the same molecule?
The Potency was “inactive”.

And the Potency [3]?
The Potency was “inactive”.

And the Potency [9]?
The Potency was “inactive”.

What about the Potency [4] of the same molecule?
The Potency was “inactive”.

What about the Potency [5] of the same molecule?
Its Potency is “inactive”.

What about the Potency [6] of the same molecule?
Its Potency is “inactive”.

Which Potency [1] does the source give for `CCC(CN)=C(c1ccccc1)c1ccccc1` here?
Its Potency is “inactive”.

What about the Potency [2] of the same molecule?
The Potency was “inactive”.

What about the Potency [3] of the same molecule?
The Potency was 3.63 µM (active).

What about the Potency [4] of the same molecule?
The Potency was 11.5 µM (active).

What does the source list for `CC(=O)O[C@H]1CC[C@@]2(C)C(=CC[C@@H]3[C@@H]2CC[C@]2(C)C(C(C)=O)=CC[C@@H]32)C1`?
Potency [1]: inactive; Potency [2]: inactive; Potency [8]: inactive; Potency [3]: inactive; Potency [4]: inactive; Potency [5]: inactive; Potency [6]: inactive
